# Measured values taken from PubChem BioAssay (NCATS).
# Results filed as inconclusive are left out. A number with no mark means an inactive call. Calls come from the whole dose curve; as a rule, active = well fitted inhibition curve with a large enough effect; inconclusive = small, poorly fitted or top-dose-only effect; inactive = no such curve, though single readings can be large or run the other way.
# Target: Retinaldehyde dehydrogenase 3 (Homo sapiens) (UniProt P47895)
# Test: qHTS for Inhibitors of the Aldehyde Dehydrogenase Family (ALDH1A3) Primary screen (AID 2061315);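 note: plate controls were DMSO vehicle for no effect and reference inhibitor for full effect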
# Settings: ALDH inhibition qHTS; series mostly up to 56 µM; activity change, negative = inhibition: at the top concentration
row,Compound,"activity change, negative = inhibition"
1,CC1(C)CCCC2(C)C1C(=O)C=C(C(=O)O)C2(O)C(=O)O (stereo not given),-4.9%
2,COC1=CC(=O)O[C@@H](/C=C/c2ccccc2)[C@@H]1O,11%
3,CC1=C2C(=O)C=C(CO)[C@@H]2[C@H]2OC(=O)[C@H](C)[C@@H]2[C@@H](O)C1,-14.5%
4,CC1C=CC2CCCCC2C1CCC1CC(O)CC(=O)O1 (stereo not given),16.8%
5,COC(=O)C1=COC(OC2OC(CO)C(O)C(O)C2O)C2C(C)C(OC(C)=O)C(OC(=O)c3ccccc3)C12 (stereo not given),-10.7% [at 28 µM]
6,C[C@]12CCC[C@](C)(C(=O)O)C1[C@@H](O)[C@@H](O)C13CC(CCC12)C(CO)(O[C@@H]1O[C@H](CO)[C@@H](O)[C@H](O)[C@H]1O)C3 (stereo not given in full),-12.7% [at 28 µM]
7,Cc1[nH]c2ccccc2c1CCNC(=O)c1ccccc1F,-7.19%
8,O=C(Cc1ccc(-c2ccccc2)cc1)NC1CCC1,7.02%
9,C[C@]12CC/C(=N\OCC(=O)O)C=C1CC[C@@H]1[C@@H]2[C@@H](O)C[C@@]2(C)[C@H]1CC[C@]2(O)C(=O)CO,-3.04%
10,N#Cc1cccc(C(=O)Nc2cc(-c3ccccc3)nn2-c2ccccc2)c1,7.48%
11,COc1cc(OC)cc(C(=O)Nc2ccc(Cl)c(-c3nc4ccc(N(C)C)cc4[nH]3)c2)c1,13.3%
12,C[C@@H]1O[C@@H](OC[C@H]2O[C@@H](OCCc3ccccc3)[C@H](O)[C@@H](O)[C@@H]2O)[C@H](O)[C@H](O)[C@H]1O,-2.59% [at 28 µM]
13,C=C1C(=O)OC2C1C(O)CC1(C)C(O)CCC(C=O)C21 (stereo not given),10.3%
14,C[C@@H]1CCC2C(C)(C)[C@H](O)CC[C@]2(C)[C@@]12Cc1c(O)cc3c(c1O2)CNC3=O (stereo not given in full),0.37%
15,O=C(COc1cccc2c(=O)[nH]ccc12)c1ccccc1,11.1%
16,CC(CCC1(O)OC2CC3C4CCC5CC(O[C@@H]6O[C@H](CO)[C@@H](O)[C@H](O)[C@H]6O[C@@H]6OC[C@@H](O)[C@H](O)[C@H]6O)C(O)CC5(C)C4CCC3(C)C2C1C)CO[C@@H]1O[C@H](CO)[C@@H](O)[C@H](O)[C@H]1O (stereo not given in full),-0.802% [at 16.9 µM]
17,CC1CCC2(NC1)OC1CC3C4CC=C5CC(O[C@@H]6O[C@H](CO)[C@@H](O[C@@H]7O[C@@H](C)[C@H](O)[C@@H](O)[C@H]7O)[C@H](O)[C@H]6O[C@@H]6O[C@@H](C)[C@H](O)[C@@H](O)[C@H]6O)CCC5(C)C4CCC3(C)C1C2C (stereo not given in full),16.2% [at 16.9 µM]
18,CC1CCC2C(C)(C)[C@@H](O)CC[C@]2(C)C12Cc1c(O)cc3c(c1O2)CN(C(CCC(=O)O)C(=O)O)C3=O (stereo not given in full),11.7% [at 28 µM]
19,C/C(=N\O)c1ccc(OCC(=O)N2CCCCC2)cc1,-25.5%
20,Cc1noc(-c2ccc(-c3ccc(CC(=O)O)cc3)cc2)c1NC(=O)O[C@H](C)c1ccccc1,135%

row,Compound,"activity change, negative = inhibition"
1,CC(C)=CCC[C@](C)(O[C@@H]1O[C@H](CO[C@@H]2OC[C@H](O)[C@H](O)[C@H]2O)[C@@H](O)[C@H](O)[C@H]1O)[C@H]1CC[C@]2(C)[C@@H]1[C@H](O)C[C@@H]1[C@@]3(C)CC[C@H](O[C@@H]4O[C@H](CO)[C@@H](O)[C@H](O)[C@H]4O[C@@H]4O[C@H](CO)[C@@H](O)[C@H](O)[C@H]4O)C(C)(C)[C@@H]3CC[C@]12C,15.9% [at 28 µM]
2,Cc1noc(=O)c2ccc(NC(=O)C(O)(CC(C)(C)c3cccc4c3OCC4)C(F)(F)F)cc12 (stereo not given),5.94%
3,C[C@@H]1C/C=C/C=C\C=C\C=C\[C@H](O[C@@H]2O[C@H](C)[C@@H](O)[C@H](N)[C@@H]2O)C[C@@H]2O[C@](O)(C[C@@H](O)C[C@H]3O[C@@H]3/C=C/C(=O)O1)C[C@H](O)[C@H]2C(=O)O,11.4% [at 16.9 µM]
4,CC(=O)O[C@@H]1C[C@@]2(C)C(CC[C@]3(C)C2CC=C2C4CC(C)(C)CC[C@]4(C(=O)O)CC[C@]23C)C(C)(C)[C@H]1O (stereo not given in full),8.61% [at 28 µM]
5,CC(C)(C)Oc1ccc(OCC2Cc3ccccc3CN2C(=O)c2cccc3ccccc23)cc1 (stereo not given),0.0771%
6,CC1=C2CC(C)(C)CC2C(O)C2=C(C1)C(=O)OC2O (stereo not given),-1.18%
7,COc1cc2occc2c(O[C@@H]2O[C@H](CO)[C@@H](O)[C@H](O)[C@H]2O)c1CCC(=O)O,-9.7% [at 28 µM]
8,O=S(=O)(c1ccc(S(=O)(=O)n2cnc3ccccc32)cc1)N1CCCCCC1,-10.9% [at 28 µM]
9,O=C(Nc1ccc(C(O)(C(F)(F)F)C(F)(F)F)cc1)c1ccc(C(F)(F)F)cc1,13.5%
10,C/C(=C\C(=O)C[C@@]12C(=O)O[C@]3(C)CC[C@H]1C[C@H]23)C(N)=O,6.11%
11,CC1=CC[C@@]2(C)CC[C@@](O)(C(C)C)[C@@H]2[C@@H](O)C1,20.3%
12,C=C1C(=O)OC2CC(C)C(CCC(C)=O)=CCC12 (stereo not given),6.04%
13,Cc1occc(=O)c1O[C@@H]1O[C@H](COC(=O)CC(C)(O)CC(=O)O)[C@@H](O)[C@H](O)[C@H]1O (stereo not given in full),-8.25% [at 28 µM]
14,CC1(C)CC[C@]2(C(=O)O[C@@H]3O[C@H](CO)[C@@H](O)[C@H](O)[C@H]3O)[C@H](O)C[C@]3(C)C(=CCC4[C@@]5(C)CC[C@H](O[C@@H]6OC[C@@H](O)[C@H](O)[C@H]6O)[C@@](C)(C(=O)O)C5CC[C@]43C)[C@@H]2C1 (stereo not given in full),2.17% [at 16.9 µM]
15,CC(C)C1=CC2=CCC3[C@](C)(CCC[C@@]3(C)C(=O)O)C2CC1=O (stereo not given in full),12.8%
16,CC(C)c1ccc2c(c1)[C@H](O)CC1[C@@](C)(C(=O)O)CCC[C@]21C (stereo not given in full),7.22%
17,C[C@@H]1[C@H]2[C@H](O[C@@H]3O[C@H](CO)[C@@H](O)[C@H](O)[C@H]3O)OC=C(C(=O)O)[C@H]2C[C@@H]1OC(=O)/C=C/c1ccc(O)cc1,8.12% [at 28 µM]
18,CC1=C2C(=O)C=C(CO[C@@H]3O[C@H](CO)[C@@H](O)[C@H](O)[C@H]3O)[C@@H]2[C@H]2OC(=O)[C@H](C)[C@@H]2[C@@H](O)C1,-7.4% [at 28 µM]
19,CC1(C)O[C@H]2CC(=O)OC[C@]23[C@H]2CC[C@@]4(C)[C@H](c5ccoc5)OC(=O)[C@H]5O[C@]54[C@]2(C)C(=O)C[C@@H]13,18.3% [at 28 µM]
20,Cn1cc(-c2ccc3nnc(Sc4ccc5nn(C)cc5c4)n3n2)cn1,-5.62%
